# m5-HT2A agonist: mouse Htr2a agonists via beta-arrestin recruitment, primary screen, cell-based, luminescence. 5-hydroxytryptamine receptor 2A (Mus musculus), P35363. CHO-K1 mHTR2A beta-arrestin complementation; percent of 30 µM serotonin response. activation, % at 7.6 µM. actives 0.66% (n = 360,000);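 active = activation above a run cutoff, the mean activation of all tested compounds plus 3 SD, cut at about 14% in these data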;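 also: 0% = plate median of compound wells and 100% = 30 µM serotonin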
# VLA-4 inh: inhibition in human VLA-4 binding assay, primary screen, VLA-4 allosteric modulator project, MLPCN library, flow cytometry, VLA-4 expressing cells. inhibition, % (about 7 µM as worked out from the volumes in the protocol). ligand binding flow cytometry. actives 0.2% (n = 330,000). Integrin alpha-4 (Homo sapiens), P13612. AID 2557, 2010; in the data active = inhibition above about 50%
# GASC-1 inh: inhibitors of GASC-1 histone demethylase, primary screen, biochemical, fluorescence, DELFIA europium; AID 2099, 2009; inhibition, % at 2.35 µM; actives 0.069% (n = 330,000); GST-JMJD2C(1-420) H3K9me3 demethylation;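 active = more than half of a compound's replicate wells show inhibition beyond 50%, single wells judged on their own value; inconclusive = some, but no more than half, of replicates pass 50% inhibition; inactive = no replicate passes 50% inhibition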;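 also: signal counts dimethyl H3K9 product captured on neutravidin plate; 0% = median of DMSO wells and 100% = 0.3 times that DMSO median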
# V-ATPase pH: regulators of yeast V-ATPase proton pumping, primary screen, pHLuorin cytosolic pH fluorescence; response, % at 10 µM; actives 0.37% (n = 350,000); S. cerevisiae; in the data active = response mostly above about 7.3%, no sharp cut-off; inactive = mostly below about 5.4%; also: actives read high
# MEX-5 binding: MEX-5 zinc finger RNA-binding disruptors – biochemical, C. elegans, fluorescence polarization, MLPCN library, primary screen. Zinc finger protein mex-5 (Caenorhabditis elegans), Q9XUB2. MEX-5/FITC-TCR2 RNA binding; hits give low values. activity score (negative = inhibition of binding), % at 10 µM. actives 0.38% (n = 300,000). AID 1832, 2009;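 active = inhibition past about -25% in most replicates, and total fluorescence under double the plate's negative control median, limit read from the data; inconclusive = replicates evenly split on the limit, or fluorescence at least double controls; inactive = too little inhibition in most replicates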;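 also: 0% = DMSO and -100% = 5 µM competing unlabeled TCR2 RNA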
# Target sequence (Q9XUB2 whole entry, looked up): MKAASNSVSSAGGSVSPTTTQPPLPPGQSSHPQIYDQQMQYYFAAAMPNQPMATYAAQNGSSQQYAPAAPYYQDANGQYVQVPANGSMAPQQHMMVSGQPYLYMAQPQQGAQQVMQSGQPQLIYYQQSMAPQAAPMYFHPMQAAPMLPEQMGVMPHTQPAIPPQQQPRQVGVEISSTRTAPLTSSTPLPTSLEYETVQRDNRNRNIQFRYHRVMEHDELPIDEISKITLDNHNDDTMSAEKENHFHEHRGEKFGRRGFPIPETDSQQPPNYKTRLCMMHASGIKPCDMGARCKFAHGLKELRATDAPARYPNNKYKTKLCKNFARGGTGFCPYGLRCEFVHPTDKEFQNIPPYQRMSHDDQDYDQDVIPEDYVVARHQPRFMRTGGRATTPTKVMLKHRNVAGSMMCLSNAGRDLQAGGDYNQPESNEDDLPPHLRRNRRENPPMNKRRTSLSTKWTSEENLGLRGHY
# Exocytosis inh: LAMP-1 surface exposure blockers, TALL-104 cells – cell-based, flow cytometry, MLPCN library, primary screen; TALL-104 LAMP-1 surface exposure; cells stimulated with thapsigargin and PMA; inhibition, % at 10 µM; actives 0.66% (n = 360,000); AID 651702, 2012;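 active = inhibition above about 55%, limit read from the data; inconclusive = no clear call, values can overlap the other calls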
# Exocytosis CP01: inhibitors of lytic granule exocytosis, confirmation, TALL-104 cells, flow cytometry, Cherry Pick01 | inhibition, % at 10 µM | LAMP-1 externalization; stimulated with PMA plus thapsigargin | shares compounds with Exocytosis inh | AID 651954, 2012 | actives 11% (n = 1,500); in the data active = inhibition above about 60%;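 also: 0% = stimulated vehicle wells and 100% = unstimulated wells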
# The depositor's hits bear a star; ? = inconclusive; . = no result given. Rows were chosen to be rich in hits. Some 2.2% of all compounds tested hit in one or more screens of this group.
SMILES,m5-HT2A agonist,VLA-4 inh,GASC-1 inh,V-ATPase pH,MEX-5 binding,Exocytosis inh,Exocytosis CP01
COc1ccc(NC(=O)/C(C#N)=C/c2ccc[nH]2)c(OC)c1,2,-18,-1,6,0,0,.
CCc1ccc2cc(C)cc(C)c2n1,3,.,.,.,.,-4,.
Cc1cc(C)c2c(=O)[nH]c(SCC(=O)c3ccc(C)c(C)c3)nc2n1,1,-5,-5,-3,0,-6,.
COc1ccc(C(=O)N2CCN(C3CCCCC3)CC2)cc1OC,1,5,4,-5,4,8,.
CN(C)CCCNc1ncnc2oc(-c3ccccc3)c(-c3ccccc3)c12,-13,17,8,0,-2,59*,4
C(=NN=C(NN=Cc1cccs1)NN=Cc1cccs1)c1cccs1,5,.,.,-3,.,9,.
O=C(CCS(=O)(=O)c1ccccc1)N(CCCN1CCOCC1)c1nc2ccc(F)cc2s1,-17,4,-12,-2,-1,58*,-7
CN(C)C(=O)C(OC(=O)c1ccc2ccccc2n1)c1ccccc1 (stereo not given),-2,39,3,-3,2,-1,.
COc1ccccc1N(C)S(=O)(=O)c1ccc(C(=O)Nc2ncc(C)s2)cc1,-17,0,-5,-4,.,-1,.
COc1ccc(-c2csc3ncnc(N4CCN(c5ccccc5OC)CC4)c23)cc1,-5,1,-1,-1,-2,88*,-10
Cc1c(C(=O)Nc2ccc(S(=O)(=O)N(C)C3CCN(C)CC3)cc2)oc2c(Cl)cccc12,-13,1,7,-3,3,4,.
Cc1ccccc1NC(=O)CSc1nnc2ccc(-c3ccncc3)nn12,6,-5,15,0,-2,0,.
c1ccc(COc2ccc(-c3cc4nc(NCCCn5ccnc5)ccn4n3)cc2)cc1,1,.,.,.,.,72*,99*
CCOc1ccccc1C(=O)Nc1ccc(C(=O)c2ccccc2)cc1,-8,-12,-2,1,2,60*,-5
CN(C)CCC(Oc1ccccc1OCc1ccccc1)c1ccccc1 (stereo not given),-8,8,0,-4,-3,56*,-4
O=c1[nH]c(=S)[nH]c2c1C(c1ccccc1)OC(C1CCCCC1)C2 (stereo not given),5,.,.,.,.,-7,.
CCCCC[C@H](C)N1C[C@@H](COCc2ccccc2)Oc2cc(N3CC[C@H](N(C)C)C3)ccc2S1(=O)=O,-6,.,.,.,.,75*,24
CCN1C(c2ccccc2)C(C)C(=O)C(C)C1c1ccccc1 (stereo not given),0,19,-3,0,1,58*,-2
Cc1sc2ncnc(N3CCN(Cc4ccccc4)CC3)c2c1-c1ccc(F)cc1,-1,1,1,2,1,65*,-11
CN(C)/C=C\C(=C/C(=O)C(F)(F)F)Nc1ccccc1Oc1ccccc1,1,13,-10,-1,-3,77*,-2
CC(C)(C)NC(=O)CSc1nc(-c2ccc(F)cc2)cs1,1,4,3,5,3,-2,.
CC1(c2ccc(OC(F)F)cc2)NC(=O)N(CC(=O)c2ccc3c(c2)OCO3)C1=O (stereo not given),-5,3,-2,-4,2,16,.
CSc1ccc(CN2CCCC(N3CCN(c4ccccc4)CC3)C2)cc1 (stereo not given),-5,2,10,1,1,67*,-13
CCOC(=O)c1c(-c2ccc(OC)cc2)oc2ccc(OCC(N)=O)cc12,-2,-3,-22,5,0,31,.
CCc1ccc(CNC(=O)c2ccc(NC(=O)C3=CSCCO3)cc2)cc1,0,-6,2,6,0,12,.
SMILES,m5-HT2A agonist,VLA-4 inh,GASC-1 inh,V-ATPase pH,MEX-5 binding,Exocytosis inh,Exocytosis CP01
CSc1ncccc1C(=O)NC1CCCc2c1cnn2-c1ccc(C)c(C)c1 (stereo not given),4,12,-2,-3,-1,2,.
Fc1ccc(/C=C\c2nccc3c2[nH]c2ccccc23)cc1,-3,10,-1,0,-5,83*,93*
COc1cc(C2/C(=C(\O)c3ccc4c(c3)CC(C)O4)C(=O)C(=O)N2CCN2CCOCC2)cc(OC)c1OC (stereo not given),3,2,1,-4,0,7,.
CN1C2C=C3C(C#N)=C(N)C(C#N)(C#N)[C@@H](c4cccs4)C3C1CC2 (stereo not given in full),3,5,14,-9,-11,29,.
Cc1cc(NCc2ccccn2)n2ncc(-c3ccc(Cl)cc3)c2n1,0,3,2,2,-1,82*,-12
CCOc1cc(C2Nc3ccccc3NC3=C2C(=O)CC(C)(C)C3)ccc1OC(C)=O (stereo not given),-3,3,-15,-2,-2,-4,.
Cc1ccc(-c2nnc(N3CCCCCC3)c3ccccc23)cc1,-2,7,1,2,-2,66*,-12
N#CCCn1c(-c2nonc2NC(=O)c2ccccc2Cl)nc2ccccc21,2,10,-1,3,-4,4,.
CC1(C)CC(NC(=O)c2ccccc2)CC(C)(C)N1,0,6,7,-1,5,-1,.
CCCCC(=O)Nc1nc(C)c(-c2csc(Nc3ccccc3OC)n2)s1,0,5,-1,-1,0,57*,-14
COc1cc(CNC(C)(C)CO)cc(Br)c1OCc1ccc(Cl)cc1Cl,-4,-1,-17,-1,1,79*,28
Cc1ccc(/C=N/NC(=O)c2nnn(-c3nonc3N)c2CSc2ccccc2)cc1,-1,0,-1,-1,5,4,.
CCNC(=O)C1(C)CCCN(C(=O)c2sccc2C)C1 (stereo not given),-7,.,.,.,.,-4,.
COc1cc2c(cc1OC)C(C)N(CCc1ccc(Cl)cc1)CC2 (stereo not given),-6,-7,7,2,1,62*,-12
CCCCN(C)c1c(C)nc2ccc(C(=O)NCc3ccc4c(c3)OCO4)cn12,-4,.,.,.,.,60*,-12
COc1ccccc1N(CC(=O)Nc1cccc(C(F)(F)F)c1)S(C)(=O)=O,-6,4,52,1,-1,80*,-10

# Screening results: PubChem BioAssay, several laboratories
